Measured values reported in PubChem BioAssay (NCATS).
Results filed as inconclusive are left out. Entries that show only a call come without a potency. Unmarked numbers belong to inactive results. Active and inactive are the calls of the source. Unless noted, calls come from the whole dose curve; as a rule, active = well fitted curve in the direction sought with a large enough effect; inconclusive = small, poorly fitted or top-dose-only effect, or another doubt; inactive = no such curve, though single readings can be large; an effect the other way counts as inactive or inconclusive.

How the values were obtained:
[1] = target: Estrogen receptor (Homo sapiens) (UniProt P03372); assay: qHTS assay for small molecule agonists of estrogen receptor alpha signaling (AID 588514; calls by dose curve; note: nearly all actives have a fitted effect of over 70% in size)
Estrogen receptor (Homo sapiens), sequence (P03372 whole entry, looked up): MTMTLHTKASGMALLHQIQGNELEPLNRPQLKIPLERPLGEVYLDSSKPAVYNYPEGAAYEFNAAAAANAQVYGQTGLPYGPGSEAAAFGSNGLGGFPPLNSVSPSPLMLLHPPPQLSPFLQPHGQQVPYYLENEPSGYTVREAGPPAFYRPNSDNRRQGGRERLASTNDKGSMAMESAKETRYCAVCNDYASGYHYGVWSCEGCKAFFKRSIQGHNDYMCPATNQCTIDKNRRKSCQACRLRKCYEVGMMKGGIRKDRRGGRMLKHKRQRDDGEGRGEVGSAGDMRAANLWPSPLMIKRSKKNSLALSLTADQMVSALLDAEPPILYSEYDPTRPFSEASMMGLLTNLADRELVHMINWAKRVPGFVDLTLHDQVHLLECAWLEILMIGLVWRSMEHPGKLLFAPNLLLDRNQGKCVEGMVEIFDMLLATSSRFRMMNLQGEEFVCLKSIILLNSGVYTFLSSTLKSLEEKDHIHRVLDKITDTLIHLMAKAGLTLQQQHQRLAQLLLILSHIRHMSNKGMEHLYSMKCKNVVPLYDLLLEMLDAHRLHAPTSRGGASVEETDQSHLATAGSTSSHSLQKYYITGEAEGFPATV
Procedure, shortened: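 Cells were plated at 5000/well, incubated 4 hrs at 37 C, dosed with compound titration series, incubated 18 hrs at 37 C, loaded with CCF4 dye for 2 hrs at RT, then fluorescence was read.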

[2] = target: Vitamin D3 receptor (Homo sapiens) (UniProt P11473); assay: qHTS assay for small molecule antagonists of vitamin D receptor signaling (AID 588541; calls by dose curve;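 note: receptor activated by calcitriol during compound treatment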)
Vitamin D3 receptor (Homo sapiens), sequence (P11473 whole entry, looked up): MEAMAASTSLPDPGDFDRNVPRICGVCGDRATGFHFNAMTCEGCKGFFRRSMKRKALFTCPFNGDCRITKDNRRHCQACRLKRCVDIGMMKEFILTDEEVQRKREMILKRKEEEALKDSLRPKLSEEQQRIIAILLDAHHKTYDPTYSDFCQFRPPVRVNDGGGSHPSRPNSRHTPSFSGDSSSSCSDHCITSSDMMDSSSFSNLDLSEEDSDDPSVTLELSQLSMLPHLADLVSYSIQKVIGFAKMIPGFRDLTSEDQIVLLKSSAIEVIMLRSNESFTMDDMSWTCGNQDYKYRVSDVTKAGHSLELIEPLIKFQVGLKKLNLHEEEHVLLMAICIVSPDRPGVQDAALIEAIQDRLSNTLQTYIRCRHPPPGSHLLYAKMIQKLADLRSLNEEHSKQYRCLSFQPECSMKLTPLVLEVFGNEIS
Procedure, shortened: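 VDR-UAS-bla HEK293T cells (2000/well, 2% charcoal-stripped FBS) were treated with titrated compounds plus 1-alpha,25-dihydroxyvitamin D3 (50 nM or 3 nM final) for 16 h at 37 C. CCF4 beta-lactamase fluorescence was read; Hill fits gave IC50.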

[3] = target: Retinoic acid receptor RXR-alpha (Homo sapiens) (UniProt P19793); assay: qHTS assay for small molecule antagonists of retinoid X receptor alpha signaling (AID 588546; active = well fitted inhibition curve with a large enough effect in the signal ratio, with a control signal flat, not every such curve was filed as active; the % refers to the signal ratio;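 note: cells stimulated with 9-cis-retinoic acid as agonist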); conditions: HEK293T RXRa-UAS-bla, beta-lactamase ratio, antagonist mode
Retinoic acid receptor RXR-alpha (Homo sapiens), sequence (P19793 whole entry, looked up): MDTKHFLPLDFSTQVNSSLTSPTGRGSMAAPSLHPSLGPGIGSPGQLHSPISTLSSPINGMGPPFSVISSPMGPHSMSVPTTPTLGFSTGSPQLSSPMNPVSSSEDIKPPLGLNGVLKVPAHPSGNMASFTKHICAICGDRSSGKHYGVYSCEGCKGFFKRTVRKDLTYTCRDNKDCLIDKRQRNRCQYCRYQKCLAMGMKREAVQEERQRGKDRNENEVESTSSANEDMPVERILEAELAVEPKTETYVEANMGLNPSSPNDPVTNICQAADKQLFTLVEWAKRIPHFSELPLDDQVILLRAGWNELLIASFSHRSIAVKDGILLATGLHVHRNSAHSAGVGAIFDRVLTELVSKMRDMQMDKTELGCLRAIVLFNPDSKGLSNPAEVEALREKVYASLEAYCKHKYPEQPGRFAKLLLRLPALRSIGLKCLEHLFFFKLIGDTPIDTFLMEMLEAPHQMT
Procedure, shortened: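 Beta-lactamase reporter inhibition, read as CCF4 fluorescence ratio (ex 405, em 460/530 nm) after 2 h at RT. HEK293T UAS-bla cells, 2500/well, were stimulated with 9-cis-RA at 500 or 100 nM final alongside test compound for 18 h at 37 C.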

[4] = qHTS assay for environmental chemicals that activate the Aryl hydrocarbon Receptor (AhR) signaling pathway (AID 651777); conditions: 1A2-DRE human hepatoma cells, luciferase, 24 h; activation: stronger effect = higher value; note: nearly all actives have a fitted effect of over 15% in size
Procedure, shortened: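 Reporter gene assay: hepatoma cells with DRE/CYP1A2-luciferase, 24 hr compound incubation at 37 C, 5% CO2, luminescence after One-Glo (30 min, RT).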

[5] = qHTS assay for small molecule agonists of the antioxidant response element (ARE) signaling pathway measured by Nrf2-dependant transcriptional activity - cell viability counter screen (AID 720653; active = well fitted curve in the direction sought with a large enough effect in the repeat runs; an effect the other way counts as inactive or inconclusive); conditions: ARE-bla HepG2 viability, CellTiter-Glo ATP luminescence, 16 h; max response: stronger effect = lower value
Procedure, shortened: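 ARE-bla HepG2 cells (2,000/well) rested 5 hrs at 37C/5% CO2, then exposed to compounds in DMSO for 16 hrs. Viability was read in the same wells as intracellular ATP by luminescence, 30 min at room temperature after reagent addition.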

AA1029 = assay: qHTS profiling for inhibitors of Plasmodium falciparum proliferation (AID 504749); note: nearly all actives have a fitted effect of over 60% in size; note: potency is the fitted concentration of half-maximal effect; conditions: P. falciparum in erythrocytes, SYBR Green DNA, 72 h; series mostly up to 28.7 µM
Procedure, shortened: (§1)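 Parasite proliferation within erythrocytes, 72 h exposure. Endpoint: SYBR Green I fluorescence after overnight lysis at room temperature. Controls: 0.29 uM artemisinin, DMSO.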

ATS95 = assay: as above; conditions: P. falciparum in erythrocytes, SYBR Green DNA, 72 h; series mostly up to 28.7 µM
Procedure, shortened: as §1

CP260 = assay: as above; conditions: P. falciparum in erythrocytes, SYBR Green DNA, 72 h; series mostly up to 28.7 µM
Procedure, shortened: as §1

DIV14 = assay: as above; conditions: P. falciparum in erythrocytes, SYBR Green DNA, 72 h; series mostly up to 28.7 µM
Procedure, shortened: as §1

GB4 = assay: as above; conditions: P. falciparum in erythrocytes, SYBR Green DNA, 72 h; series mostly up to 28.7 µM
Procedure, shortened: as §1

P93_24 = assay: as above; conditions: P. falciparum in erythrocytes, SYBR Green DNA, 72 h; series mostly up to 28.7 µM
Procedure, shortened: as §1

P94_40 = assay: as above; conditions: P. falciparum in erythrocytes, SYBR Green DNA, 72 h; series mostly up to 28.7 µM
Procedure, shortened: as §1

TAB109 = assay: as above; conditions: P. falciparum in erythrocytes, SYBR Green DNA, 72 h; series mostly up to 28.7 µM
Procedure, shortened: as §1

AS120 = assay: as above; conditions: P. falciparum in erythrocytes, SYBR Green DNA, 72 h; series mostly up to 28.7 µM
Procedure, shortened: as §1

DIV17 = assay: as above; conditions: P. falciparum in erythrocytes, SYBR Green DNA, 72 h; series mostly up to 28.7 µM
Procedure, shortened: as §1

SC27B = assay: as above; conditions: P. falciparum in erythrocytes, SYBR Green DNA, 72 h; series mostly up to 28.7 µM
Procedure, shortened: as §1

TAB165 = assay: as above; conditions: P. falciparum in erythrocytes, SYBR Green DNA, 72 h; series mostly up to 28.7 µM
Procedure, shortened: as §1

## CC(C)=CC1C(C(=O)OCc2coc(Cc3ccccc3)c2)C1(C)C (stereo not drawn)
[1]
  Potency: inactive
[2]
  Potency: inactive
[3]
  max response: 3.05%
[4]
  activation: 3.96%
[5]
  max response: -23.8%
AA1029
  Potency: inactive
ATS95
  Potency: inactive
CP260
  Potency: inactive
DIV14
  Potency: inactive
GB4
  Potency: inactive
P93_24
  Potency: inactive
P94_40
  Potency: inactive
TAB109
  Potency: inactive

## C=C1CC2C(CC[C@]3(C)C(=O)CCC23)[C@]2(C)C=CC(=O)C=C12 (stereo partly drawn)
AA1029
  Potency: inactive
AS120
  Potency: inactive
ATS95
  Potency: inactive
DIV14
  Potency: inactive
DIV17
  Potency: inactive
GB4
  Potency: inactive
P93_24
  Potency: inactive
P94_40
  Potency: inactive
SC27B
  Potency: inactive
TAB109
  Potency: inactive
TAB165
  Potency: inactive

## CCC/C=C/C=C/C(=O)OC1/C(=C/C(=O)OC)CC2CC(C(C)O)OC(=O)CC(O)CC3CC(OC(C)=O)C(C)(C)C(O)(CC4C/C(=C/C(=O)OC)CC(/C=C\C(C)(C)C1(O)O2)O4)O3 (stereo not drawn)
AA1029
  Potency: 1780 nM (active)
AS120
  Potency: 1000 nM (active)
ATS95
  Potency: 2510 nM (active)
CP260
  Potency: 2820 nM (active)
DIV14
  Potency: 1070 nM (active)
DIV17
  Potency: 953 nM (active)
GB4
  Potency: 1510 nM (active)
P93_24
  Potency: 2240 nM (active)
P94_40
  Potency: 2240 nM (active)
SC27B
  Potency: 2510 nM (active)
TAB109
  Potency: 2510 nM (active)
TAB165
  Potency: 1410 nM (active)

## NC(Cc1ccc(Oc2cc(I)c(O)c(I)c2)c(I)c1)C(=O)O (stereo not drawn)
AA1029
  Potency: inactive
AS120
  Potency: inactive
ATS95
  Potency: inactive
CP260
  Potency: inactive
DIV14
  Potency: inactive
DIV17
  Potency: inactive
GB4
  Potency: inactive
P93_24
  Potency: inactive
SC27B
  Potency: inactive
TAB109
  Potency: inactive
TAB165
  Potency: inactive

## CCN(CC)C(=O)N[C@@H]1C=C2c3cccc4[nH]cc(c34)C[C@H]2N(C)C1
AS120
  Potency: 12600 nM (active)
DIV14
  Potency: 13500 nM (active)
DIV17
  Potency: 10700 nM (active)
GB4
  Potency: 8490 nM (active)
P93_24
  Potency: 7940 nM (active)
P94_40
  Potency: 8910 nM (active)
TAB165
  Potency: 12600 nM (active)

## CC(CO)NC(=O)C1C=C2c3cccc4[nH]cc(c34)CC2N(C)C1 (stereo not drawn)
AA1029
  Potency: inactive
AS120
  Potency: inactive
ATS95
  Potency: inactive
CP260
  Potency: inactive
GB4
  Potency: inactive
P93_24
  Potency: inactive
P94_40
  Potency: inactive
SC27B
  Potency: inactive
TAB109
  Potency: inactive
TAB165
  Potency: inactive

## CN(C)C1C(=O)C(C(N)=O)C(=O)C2(O)C(=O)C3C(=O)c4c(O)cccc4C(C)(O)C3C(O)C12 (stereo not drawn)
AS120
  Potency: inactive
SC27B
  Potency: inactive

## CC(=O)Oc1ccc2c3c1OC1[C@@H](OC(C)=O)C=C[C@H]4[C@H](C2)N(C)CC[C@]314 (stereo partly drawn)
AA1029
  Potency: inactive
AS120
  Potency: inactive
ATS95
  Potency: inactive
CP260
  Potency: inactive
DIV14
  Potency: inactive
GB4
  Potency: inactive
P93_24
  Potency: inactive
P94_40
  Potency: inactive
SC27B
  Potency: inactive
TAB109
  Potency: inactive
TAB165
  Potency: inactive

## CCC(=O)OC1(c2ccccc2)CCN(C)CC1C (stereo not drawn)
DIV14
  Potency: inactive
GB4
  Potency: 7570 nM (active)

## CC(=O)O[C@H]1C[C@H](O[C@H]2[C@@H](O)CC(O[C@H]3[C@@H](O)C[C@H](O[C@H]4CC[C@@]5(C)[C@H](CC[C@@H]6[C@@H]5CC[C@]5(C)[C@@H](C7=CC(=O)OC7)CC[C@]65O)C4)O[C@@H]3C)O[C@@H]2C)O[C@H](C)[C@H]1O[C@@H]1O[C@H](CO)[C@@H](O)[C@H](O)[C@H]1O (stereo partly drawn)
AA1029
  Potency: inactive
AS120
  Potency: inactive
ATS95
  Potency: inactive
CP260
  Potency: inactive
GB4
  Potency: inactive
P93_24
  Potency: inactive
P94_40
  Potency: inactive
SC27B
  Potency: inactive
TAB165
  Potency: inactive

## O=C1CC2OCC=C3CN4CCC56c7ccccc7N1C5[C@H]2[C@H]3C[C@H]46 (stereo partly drawn) (tested in a mixture with another compound)
ATS95
  Potency: inactive
P93_24
  Potency: inactive
P94_40
  Potency: inactive
SC27B
  Potency: inactive
TAB165
  Potency: inactive
